From PubChem BioAssay (NCI)
The panel holds about 79,000 compounds, 15% with a hit somewhere; the sample as a whole holds those more often. Active and inactive are the calls of the source. Cut-off read from the data, not from the text of the source: active = growth inhibition above about 70%; inactive = the rest.

Columns and labels:
[1] = NCI Yeast Anticancer Drug Screen. Data for the rad52 strain (AID 147);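 note: 0% = growth of vehicle-treated control cultures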; settings: S. cerevisiae rad52 mutant growth inhibition, stronger effect = higher value
In short: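 Inhibition of yeast growth, referenced to vehicle controls, was the measured output for a strain with defective DNA damage repair.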

[2] = NCI Yeast Anticancer Drug Screen. Data for the wt1 strain (AID 149);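 note: 0% = growth of vehicle-treated wt1 cultures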; settings: S. cerevisiae wt1 strain (SPY 50644) growth inhibition, stronger effect = higher value
In short: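 Using yeast strain wt1, compound-induced growth inhibition was determined against vehicle-treated cultures.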

[3] = NCI Yeast Anticancer Drug Screen. Data for the rad50EPP+ strain (AID 151);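 note: 0% = growth of vehicle-treated control cultures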; settings: S. cerevisiae rad50 mutant strain, stronger effect = higher value
In short: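 Genetically defined yeast (rad50EPP+, DNA damage repair alteration) is grown with compound, and inhibition of growth is expressed relative to vehicle-treated controls.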

[4] = NCI Yeast Anticancer Drug Screen. Data for the mgt1 strain (AID 153); settings: S. cerevisiae mgt1 mutant growth inhibition, stronger effect = higher value
In short: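 In the mgt1 strain, test compounds were added and growth inhibition was determined relative to vehicle-treated controls.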

[5] = NCI Yeast Anticancer Drug Screen. Data for the rad50 strain (AID 155);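 note: 0% = growth of vehicle-only cultures of the same strain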; settings: S. cerevisiae rad50 strain growth inhibition, stronger effect = higher value
In short: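 Relative growth inhibition (compound vs vehicle) was measured in yeast with a defined repair-gene alteration.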

[6] = NCI Yeast Anticancer Drug Screen. Data for the mec2-1 strain (AID 157); settings: S. cerevisiae mec2-1 strain, stronger effect = higher value
In short: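 Each compound was tested on mec2-1 yeast, a strain altered in DNA damage repair or cell cycle control. Growth inhibition is reported relative to vehicle.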

[7] = NCI Yeast Anticancer Drug Screen. Data for the rad14 strain (AID 159);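 note: 0% = growth of vehicle-treated control cultures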; settings: S. cerevisiae rad14 strain growth inhibition, stronger effect = higher value
In short: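 Screen for anticancer potential: a yeast strain altered in DNA damage repair is grown with compound, and reduced growth is quantified against vehicle controls.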

[8] = NCI Yeast Anticancer Drug Screen. Data for the CLN2oe strain (AID 163);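 note: 0% = growth of vehicle-only control cultures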; settings: S. cerevisiae CLN2oe strain, stronger effect = higher value
In short: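 First, the altered yeast strain was treated with each compound; second, its growth was measured; finally, inhibition was derived by comparison with vehicle controls.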

[9] = NCI Yeast Anticancer Drug Screen. Data for the cln2 rad14 strain (AID 165);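 note: 0% = growth equal to vehicle treated cultures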; settings: S. cerevisiae cln2 rad14 strain, stronger effect = higher value
In short: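 Test compounds were added to cln2 rad14 yeast cultures; inhibition of growth was then determined by comparison with vehicle treatment.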

[10] = NCI Yeast Anticancer Drug Screen. Data for the bub3 strain (AID 167); settings: S. cerevisiae bub3 mutant strain, stronger effect = higher value
In short: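 Screening used yeast with an engineered genetic alteration affecting cell cycle control. Compound-exposed cultures were compared with vehicle cultures, and reduced growth was taken as inhibition.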

[11] = NCI Yeast Anticancer Drug Screen. Data for the wt2 strain (AID 169);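 note: 0% = growth of vehicle-treated yeast cultures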; settings: S. cerevisiae wt2 strain growth inhibition, stronger effect = higher value
In short: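 The panel's yeast strains carry defined changes in DNA repair or cell cycle genes. Each strain is grown with compound, and growth loss is scored relative to vehicle.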

[12] = NCI Yeast Anticancer Drug Screen. Data for the mlh1 strain (AID 171);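 note: 0% = growth of vehicle-treated control cultures of the same strain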; settings: S. cerevisiae mlh1 strain growth inhibition, stronger effect = higher value
In short: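 Inhibition values reflect reduced yeast growth in the presence of compound, referenced to vehicle controls, using a strain chosen for its alteration in DNA repair or cell cycle control.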

[13] = NCI Yeast Anticancer Drug Screen. Data for the sgs1 strain (AID 173);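 note: 0% = growth of vehicle-only control cultures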; settings: S. cerevisiae sgs1 mutant, stronger effect = higher value
In short: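 Vehicle-treated cultures served as reference for growth inhibition of a yeast strain altered in DNA damage repair or cell cycle control after compound exposure.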

[14] = NCI Yeast Anticancer Drug Screen. Data for the mlh1 rad18 strain (AID 175); settings: S. cerevisiae mlh1 rad18 strain growth inhibition, stronger effect = higher value
In short: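 Inhibition values reflect reduced growth of mutant yeast versus vehicle-treated controls following compound exposure; the mutations affect DNA damage repair.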

[15] = NCI Yeast Anticancer Drug Screen. Data for the rad18 strain (AID 177); settings: S. cerevisiae rad18 mutant growth inhibition, stronger effect = higher value
In short: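 Steps: expose repair-mutant yeast to compound; measure growth; express as inhibition relative to vehicle control.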

[16] = at 5.0 µM (retest, dose inferred, filed as 0.5)
[17] = at 50.0 µM (retest, dose inferred, filed as 5.0)

Measured: growth inhibition

CCCCCCCC1(N=[N+]=[N-])C(=O)c2ccccc2N(C)C1=O (stereo not given)
active: [1]; at 100.0 µM 75% | [2]; at 100.0 µM 73% | [5]; at 50.0 µM 79.3% | [5]; at 100.0 µM 74% | [6]; at 33.0 µM 72% | [6]; [17] 80% | [6]; at 50.0 µM 81.2% | [6]; at 100.0 µM 80% | [8]; at 100.0 µM 79% | [9]; [17] 75% | [10]; [17] 83% | [12]; at 100.0 µM 78% | [13]; at 33.0 µM 71% | [13]; at 100.0 µM 85% | [14]; [17] 87% | [14]; at 50.0 µM 76.3% | [15]; at 100.0 µM 83%
inactive: [1]; at 1.2 µM 2% | [1]; at 3.7 µM 18% | [1]; at 11.0 µM 18% | [1]; at 33.0 µM 68% | [2]; at 1.2 µM 7% | [2]; at 3.7 µM 7% | [2]; at 11.0 µM 7% | [2]; at 33.0 µM 59% | [3]; at 1.2 µM 5% | [3]; at 3.7 µM 15% | [3]; at 11.0 µM 24% | [3]; at 33.0 µM 54% | [3]; at 100.0 µM 65% | [4]; at 1.2 µM -11% | [4]; at 3.7 µM -18% | [4]; at 11.0 µM -2% | [4]; at 33.0 µM 51% | [4]; at 100.0 µM 69% | [5]; at 1.2 µM -1% | [5]; at 3.7 µM 1% | [5]; [16] -4% | [5]; at 11.0 µM 13% | [5]; at 33.0 µM 67% | [5]; [17] 60% | [6]; at 1.2 µM -3% | [6]; at 3.7 µM -27% | [6]; [16] -1% | [6]; at 11.0 µM -2% | [7]; at 1.2 µM -23% | [7]; at 3.7 µM -20% | [7]; at 11.0 µM -20% | [7]; at 33.0 µM 39% | [7]; at 100.0 µM 63% | [8]; at 1.2 µM 21% | [8]; at 3.7 µM 8% | [8]; at 11.0 µM 23% | [8]; at 33.0 µM 61% | [9]; [16] 30% | [9]; at 50.0 µM 68.7% | [10]; at 1.2 µM -9% | [10]; at 3.7 µM -17% | [10]; [16] 3% | [10]; at 11.0 µM -15% | [10]; at 33.0 µM 52% | [10]; at 50.0 µM 64.5% | [10]; at 100.0 µM 69% | [11]; at 1.2 µM 13% | [11]; at 3.7 µM 16% | [11]; at 11.0 µM 20% | [11]; at 33.0 µM 57% | [11]; at 100.0 µM 67% | [12]; at 1.2 µM 20% | [12]; at 3.7 µM 10% | [12]; at 11.0 µM 18% | [12]; at 33.0 µM 61% | [13]; at 1.2 µM 9% | [13]; at 3.7 µM 14% | [13]; at 11.0 µM 20% | [14]; [16] 0% | [15]; at 1.2 µM 18% | [15]; at 3.7 µM 12% | [15]; at 11.0 µM 20% | [15]; at 33.0 µM 67%
